Screens from PubChem BioAssay.
HP1b chromo inh: inhibitors of HP1-beta chromodomain binding to methylated histone tails; P83916; AID 540317; Potency, µM (titrated, usually from 114 µM), actives largely listed as inhibitors; AlphaScreen HP1-beta / biotin-H3K9me3 peptide binding; hit rate 0.56% among 390,000; further: nearly all actives have a fitted effect of over 70% in size
Target sequence (P83916 whole entry, looked up): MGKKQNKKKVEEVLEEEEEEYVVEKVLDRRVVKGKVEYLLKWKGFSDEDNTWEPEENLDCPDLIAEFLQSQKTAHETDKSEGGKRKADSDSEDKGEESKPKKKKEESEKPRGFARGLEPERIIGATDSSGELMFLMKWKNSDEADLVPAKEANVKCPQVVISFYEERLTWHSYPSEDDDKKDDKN
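HP1-beta protein (50 nM final) preincubated 30 min at room temperature with biotinylated H3(1-18)K9me3 peptide (50 nM) in PBS pH 7.4, 0.01% Tween-20, then compound added for 30 min. AlphaScreen streptavidin donor/nickel chelate acceptor beads (10 ug/mL final), 30 min dark, luminescence read.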
CtBP-E1A inh: inhibitors of CtBP/E1A interaction; AlphaScreen GST-E1A/His-CtBP binding, 1536-well; hits give low values; activity change, % (test concentration not listed); hit rate 0.49% among 340,000; in the data active means activity change below about -65%; inconclusive means mostly about -30% to -63%
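Homogeneous bead-based format: GST-tagged E1A captured on glutathione donor beads, His-tagged CtBP on nickel acceptor beads; compounds precede bead addition by 2 h at 37 °C.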
Six1-Eya2 inh: inhibitors of human Six1/Eya2 interaction; AlphaScreen GST-Six1/His-Eya2 binding, biochemical; hits give low values; hit rate 0.56% among 360,000; activity change, % (concentration not given with the values); AID 651725; in the data active means activity change below about -65%; inconclusive means mostly about -30% to -63%
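GST-Six1 + His-Eya2 (5X stock: 250/500 nM); Tris pH 8.0, 300 mM NaCl, 0.05% BSA, 0.02% Tween 20; GSH donor/Ni acceptor beads; 1 h 37 °C dark; AlphaScreen readout.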
BAZ2B block: BAZ2B (human) inhibition. Potency, µM (titrated, usually from 114 µM), most hits filed as inhibitors. AlphaScreen BAZ2B-H3K14Ac peptide displacement. hit rate 4.4% among 360,000. Q9UIF8; further: nearly all actives have a fitted effect of over 60% in size
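Protein-peptide AlphaScreen: BAZ2B 50 nM, b-H3K14Ac 50 nM, 1x PBS pH 7.4 + 0.01% Tween-20. Preincubation 30 min RT; cpd 30 min RT (top 110 uM); beads 20 min RT, light-protected.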
G9a inh: blocks human histone lysine methyltransferase G9a; Q96KQ7; G9a H3K9 monomethylation, AlphaScreen, 2 h; Potency, µM (titrated, usually from 102 µM), usual class: inhibitors; hit rate 8.8% among 350,000; further: nearly all actives have a fitted effect of over 75% in size
Target sequence (Q96KQ7 913-1193 limits assumed): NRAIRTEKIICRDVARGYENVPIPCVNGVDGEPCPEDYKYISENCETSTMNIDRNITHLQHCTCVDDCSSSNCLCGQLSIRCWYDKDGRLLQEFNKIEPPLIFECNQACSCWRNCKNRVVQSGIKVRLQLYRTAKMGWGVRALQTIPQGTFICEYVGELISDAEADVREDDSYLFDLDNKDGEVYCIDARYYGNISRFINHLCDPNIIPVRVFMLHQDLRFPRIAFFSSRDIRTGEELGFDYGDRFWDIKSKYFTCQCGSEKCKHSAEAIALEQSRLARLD
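G9a (20 nM) preincubated 15 min RT with compounds, then 500 nM biotinylated H3K9 peptide and 20 uM SAM added; 2 h RT reaction. Monomethyl-H3K9 product detected by AlphaScreen with anti-H3K9me1 antibody, streptavidin donor and anti-rabbit IgG acceptor beads.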
JMJD2A Tudor inh: inhibitors of human JMJD2A Tudor domain; hit rate 4.4% among 390,000; AlphaScreen JMJD2A-Tudor / H3K4me3 peptide binding; Potency, µM (titrated, usually from 114 µM), most hits filed as inhibitors; further: nearly all actives have a fitted effect of over 50% in size
A number is an active result; - = inactive; ? = inconclusive; . = no result given; [ ] = remark or other dose. Hits are enriched below; roughly 10% of the tested compounds scored in any of these assays. Unless noted, the call rests on the fitted dose curve; in most records, active means well fitted inhibition curve with a large enough effect; inconclusive means small, poorly fitted or top-dose-only effect; inactive means no such curve, though single readings can be large or run the other way.

SMILES	HP1b chromo inh	CtBP-E1A inh	Six1-Eya2 inh	BAZ2B block	G9a inh	JMJD2A Tudor inh
CCOc1cccc(C2C=C(c3ccc4c(c3)OCO4)NC(c3ccccc3Cl)N2)c1O (configuration not stated)	-	.	.	.	.	-
COC(=O)c1c(C(=O)OC)c2ccccn2c1C(=O)c1ccc([N+](=O)[O-])cc1	-	-	?	?	?	?
Nc1c(-c2ccccc2)cnn1-c1cccc(Cl)c1	-	-	-	-	-	-
CC1CCN(c2oc(-c3cccs3)nc2S(=O)(=O)c2ccc(Cl)cc2)CC1	?	.	.	?	7.9µM	?
COc1ccc(C2/C=C\CN(C(=O)C3CCCCC3)C(Cc3ccccc3)C(=O)N2Cc2ccc(F)cc2)cc1 (configuration not stated)	-	.	.	.	.	-
Brc1cccc(/C=N/Nc2nn[nH]n2)c1	-	.	-	?	50.1µM	-
CCOC(=O)c1ccccc1NC(=O)Cn1nnc2sc3c(c2c1=O)CCCC3	-	.	.	-	-	-
O=C(O)C(Sc1ccncn1)c1ccccc1 (configuration not stated)	-	-	-	-	-	-
Cc1ccc(S(=O)(=O)c2nc(NCc3ccc4c(c3)OCO4)sc2Cl)cc1	-	-	-	-	31.6µM	-
CC(=O)/C(N=Nc1c(C)n(C)n(-c2ccccc2)c1=O)=C(\C)O	-	-	-	?	-	-
CCn1nnc2cc(C(=O)Nc3cccc(Cl)c3C)ccc21	-	.	.	-	-	-
COc1cc(NS(=O)(=O)c2ccc(NC(C)=O)cc2)ncn1	-	-	-	-	?	-
O=[N+]([O-])c1cc(-c2ncccn2)c([N+](=O)[O-])s1	-	-	-	?	28µM	-
COC(=O)C1=C(C)NC(=O)/C1=C\c1cccs1	-	-	-	-	-	-
CCC1(c2ccccc2)NC(=O)N(CC(=O)Nc2cc(Cl)ccc2N2CCN(C)CC2)C1=O (configuration not stated)	-	-	-	-	-[12.7 µM]	-
FC(F)(F)c1ccc2c(c1)ncc1c(-c3ccccc3)nn(-c3ccccc3)c12	-	.	.	.	-	-
COc1cccc(-n2c(=O)c3c(C)c(C)sc3n(CC(=O)NCCc3ccc(OC)c(OC)c3)c2=O)c1	-	.	.	-	-	-
COc1ccc2c3c(c(=O)oc2c1)C1O[C@](CCCCN2C(=O)c4ccccc4C2=O)(Cc2cc(OC)c(OC)cc21)O3	.	.	.	-[22.9 µM]	.	.
CCCCCn1c2c(c(=N)c3ccccc31)CCC2	-	-	-	-	50.1µM	?
CNC(=O)COC(=O)/C=C/c1c(C)nn(-c2ccccc2)c1C	-	-	-	-	50µM	-
CC1=CC(C)(C)n2c(O)c(N=N)c3c(C)ccc1c32	-	-	-	?	50µM	45µM
C=CCn1c(-c2cccc([N+](=O)[O-])c2)n[nH]c1=S	-	-	-	-	12.6µM	5.62µM
COc1ccc2oc(=O)cc(CN3CCN(Cc4ccc(OC)c(OC)c4OC)CC3)c2c1	-	-	-	-	-	-
Cc1ccc(S(=O)(=O)NCC(=O)OCC(=O)NCc2ccc3c(c2)OCO3)cc1	-	-	-	-	56.2µM	-
S=c1[nH]nc(C2CCCCC2)o1	-	-	-	-	28.2µM	20µM
SMILES	HP1b chromo inh	CtBP-E1A inh	Six1-Eya2 inh	BAZ2B block	G9a inh	JMJD2A Tudor inh
Cc1nc(N2CCN(C)CC2)c2sc(=S)n(-c3ccccc3)c2n1	-	-	-	-	40µM	-
COc1cc(/C=N/NC(=O)c2cccc([N+](=O)[O-])c2)cc(OC)c1O	-	.	-	-	?	-
Cn1c(-c2ccccc2)cnc1N	-	?	?	?	-	?
O=C(Nc1ccccc1F)c1cnc(N2CCCCC2)c2ccccc12	-	.	.	-	-	-
COc1cccc2c1C(=N)c1c(O)c3c(c(O)c1C2=O)CC(O)(C(C)=O)CC3OC1CC(N)C(O)C(C)O1 (configuration not stated)	?	?	?	.	.	40µM
Cc1noc(Cn2c(=O)c3cc4c(cc3n(CC(=O)Nc3ccc(C(C)C)cc3)c2=O)OCO4)n1	-	.	.	-	-	-
CS(=O)(=O)N1CCCC(C(=O)Nc2ccccc2F)C1 (configuration not stated)	-	-	-	-	-	-
COC(=O)c1cc(C(=O)Nc2cc(C)ccn2)cc([N+](=O)[O-])c1	-	-	-	-	50.1µM	-
CCn1c(Nc2ccccc2Cl)nc2ccccc21	-	-	-	-	-	45µM
CCOc1ccc(OCC(=O)Nc2ccc(N3CCCCC3)cc2)cc1	-	-	-	-	-	-
CCC[n+]1c(C)sc2c3c(ccc21)CCCC3	40µM	-	-	-	50µM	45µM
O=C(CCl)N(Cc1cc(=O)[nH]c2ccccc12)c1ccccc1	-	.	-	-	40µM	-
COCc1c(C(=O)N(C)Cc2ccccc2N2CCCC2)oc2ccccc12	-	-	-	?	50µM	45µM
CCOc1ccc(N(C)Cc2cc(=O)oc3ccc(OCC)cc23)cc1	-	-	?	17.8µM	10µM	?
CC(=O)Nc1ccc(S(=O)(=O)NC2(C(F)(F)F)C(=O)Nc3c2c(=O)[nH]c(=O)n3-c2ccc(C)cc2)cc1 (configuration not stated)	-	.	.	-	-	-
Cc1cc(N2CCN(c3ccccc3)CC2)n2cc(-c3ccccc3)nc2n1	-	-	-	45µM	-[12.7 µM]	?
CCOC(=O)c1[nH]c(C)c(C)c1C	-	-	-	?	-[12.7 µM]	79.4µM
C=CCn1c(CNc2ccc(C)cc2)nnc1SCC(=O)N/N=C/c1ccc(O)cc1O	-	-82	-86	?	-	-
Cc1ccc(NC(=O)NC2=NN(c3ccccc3)C(=O)/C2=C2/CCCN2C)cc1	-	-	-	-	-	-
Cc1ccc2[nH]c3c(=O)n(CC(=O)N4CCN(c5ccccc5F)CC4)ncc3c2c1	-	.	.	-	-	-
C=CCOc1ccc2c(c1)c(=O)cc(C(=O)O)n2CC	-	-	-	-	45µM	-
COc1ccccc1N1CCN(C(=O)Nc2ccc([N+](=O)[O-])cc2)CC1	-	-	-	-	-	-
COc1ccc(OC)c(NC(=O)c2oc(=O)c3ccccc3c2-c2ccccc2)c1	-	.	.	-	-	-
Nc1nc(-c2ccccc2)[nH]c(=O)c1N=O	-	.	?	79.4µM	?	-
COc1cc(CN2CCN(Cc3ccco3)CC2)cc(OC)c1	?	-	-	25.1µM	8.91µM	0.794µM
COC(=O)/C(=C1/Oc2cc(C)oc(=O)c2S1)C(F)(F)F	-	-83	?	-	-	-
CCC(C)c1ccc(NC(=O)c2cccnc2)cc1 (configuration not stated)	-	-	-	-	-[12.7 µM]	-
O=[N+]([O-])c1cc(-c2nc(-c3ccncc3)no2)ccc1NCc1ccccc1	-	.	.	-	-	-
Cc1cc(C(=O)CN2C(=O)CN(C)C2=O)c(C)n1-c1cccc(S(=O)(=O)N2CCOCC2)c1	-	.	-	-	-	-
